Wnt act: activates Wnt/beta-catenin signaling in a reporter cell assay | activator, plate reader | activation, % at 9.35 µM | 300,000 compounds, 1.2% hits | AID 743398; in the data active means activation above about 30%, passing the limit was not always enough; inconclusive means no clear call, values can overlap the other calls;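 further: 0% = neutral control wells and 100% = positive control wells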
HSF1 inhib: HSF1 inhibition. AID 2098. 300,000 compounds, 0.77% hits. activity change, negative = inhibition, % at 7.5 µM (by protocol). NIH3T3-HGL HSE-luciferase, MG132-induced, luminescence 8 h; stronger effect = lower value;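 active means more than half of replicate wells show activity change below -50%, luminescence cut by over half; inconclusive means some wells, but at most half, below -50%; inactive means no replicate well below -50%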;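 further: luciferase reports HSF-1 transcriptional activity via heat shock element; 0% = median of DMSO wells and -100% = zero luminescence signal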
MITF act: increases MITF-driven TRPM1 promoter luciferase signal. SK-MEL-5 TRPM1-promoter luciferase, 24 h; % of positive control, neutral wells = 0. activation, % at 12.5 µM. 300,000 compounds, 0.75% hits. AID 588334;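 active means mean activation of at least 80% with every replicate also reaching 80%; inconclusive means mean reaches 80% but some replicate falls short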;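 further: 0% = neutral control wells and 100% = parthenolide positive control wells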
HSF-1 act: increases HSF-1 driven luciferase reporter signal; NIH3T3-HGL HSF-1 luciferase reporter, MG132, 8 h; 100% = twice DMSO control signal; activation, % at 9 µM; 300,000 compounds, 1.7% hits;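 active means mean replicate activation of at least 50% with a set share of replicates each reaching 50%; inconclusive means only one of those two conditions met; inactive means mean below 50% and too few replicates reaching it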;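 further: 0% = median of the neutral control wells and 100% = twice that signal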
esBAF inh: SWI/SNF esBAF complex inhibition; mouse ES cells, Bmi1-luciferase knock-in reporter, 24 h; 100% = twice the neutral-well signal; reporter increase, % at 12.5 µM; 350,000 compounds, 2% hits; AID 602393; in the data active means activation above about 40%; inconclusive means no clear call, values can overlap the other calls;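 further: 0% = median of the plate's neutral control wells and 100% = double that signal; a rise in the Bmi1 reporter signal indicates esBAF inhibition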
SMARCA2 act: SMARCA2 function activation, primary screen; MG213 cells, MMTV-luciferase reporter, dexamethasone, overnight; activation, % at 9.1 µM; 370,000 compounds, 1% hits; in the data active means activation above about 7.8%;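 further: 0% = vehicle wells and 100% = reference activator wells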
Starred values were filed as active, the others as inactive; ? = inconclusive; / = not tested or not shown. Hits are enriched below; roughly 4.3% of the tested compounds scored in any of these assays.

SMILES | Wnt act | HSF1 inhib | MITF act | HSF-1 act | esBAF inh | SMARCA2 act
O=C(Nc1ccc(F)cc1)N1C[C@@H]2[C@H](c3ccccc31)[C@@H](CO)N2C(=O)c1ccccc1 | / | / | / | / | 3 | /
N#Cc1cccc(-c2ccc([C@H]3[C@@H](CO)N4CCCCN(C(=O)Nc5cccc(F)c5)C[C@@H]34)cc2)c1 | / | / | / | / | -6 | /
COc1ccc(CC(=O)Nc2ccc(S(=O)(=O)Nc3nccs3)cc2)cc1 | -3 | -4 | -6 | -1 | -4 | 0
CCOc1ccc(/C=N/NC(=O)C(O)c2ccccc2)c(O)c1 (centres undefined) | -1 | -82* | / | -86 | -2 | -2
CCN1CC(CN(C)Cc2nc(COc3ccccc3)no2)CC1=O (centres undefined) | -1 | 23 | -1 | 55* | 7 | -1
C[C@@H]1CCCCO[C@H](CN(C)Cc2ccc(C(=O)O)cc2)[C@H](C)CN([C@H](C)CO)C(=O)c2cc(NC(=O)c3ccncc3)ccc2O1 | / | / | / | / | -1 | /
CC(=O)N1CCN(c2ccc(NCc3ccc(F)cc3)cc2)CC1 | -2 | 1 | -4 | 2 | 7 | -3
Cc1nn(C)cc1/C=C/C(=O)c1cccs1 | 90* | 0 | / | -2 | 65* | 4
O=C(CCCSc1nc2ccccc2[nH]1)NCc1ccco1 | -7 | 13 | / | 68* | 3 | -6
COc1ccc(/C=N/Nc2nc3ccccc3[nH]2)cc1OC | 12 | 324 | ? | 369* | / | -1
O=C(NC(=S)Nc1ccc([N+](=O)[O-])cc1O)C1CCCCC1 | -1 | 6 | 12 | 0 | / | -2
O=C(/C=C/c1ccc(O)c(O)c1)NC(=O)c1ccccc1O | 4 | 13 | / | 27 | 10 | 5
CC(=O)c1c(N2CCN(CCO)CC2)nc(=S)n(-c2ccccc2)c1C | -2 | -64* | -11 | -72 | / | 2
O=C(O)Cc1sc(Nc2ccccc2)nc1-c1ccc(Cl)cc1 | 14 | 16 | 50 | 31 | / | 6
COc1ccc(NC(=O)c2ccc(-c3ccccc3C(F)(F)F)o2)cc1 | 1 | 12 | 50 | 35 | 26 | 7.9*
C[C@H]1CN([C@@H](C)CO)C(=O)c2cc(C#CC(C)(C)O)cnc2O[C@H]1CN(C)Cc1ccccn1 | / | / | / | / | 2 | /
Cc1onc(C(=O)Nc2sc3c(c2C#N)CCCC3)c1[N+](=O)[O-] | 35* | 7 | 1 | 13 | / | 0
C[C@@H]1CCCCO[C@H](CN(C)C(=O)CCC(F)(F)F)[C@H](C)CN([C@H](C)CO)C(=O)c2cc(NS(=O)(=O)c3ccccc3)ccc2O1 | / | / | / | / | 2 | /
CN(C)C(=O)C[C@H]1C[C@H]2c3cc(NC(=O)C4CCOCC4)ccc3O[C@H]2[C@@H](CO)O1 | / | / | / | / | 2 | /
Cc1ccc(NC(=O)c2cc3ccccc3o2)cc1S(=O)(=O)N(C)C | / | / | 62 | / | / | 3
COc1ccc2c(c1)Cc1sc(NC(=O)c3ccccc3)nc1-2 | 51* | 22 | 33 | 26 | / | 0
Clc1ccc(OCCCN2CCCC2)cc1Cl | / | 4 | 10 | 11 | / | 7.8*
CCC(=O)Nc1cccc2c1C(=O)N(C)C2=O | / | -9 | / | -8 | 3 | 0
N#C/C(=C(/O)c1cccc(F)c1)c1nc2ccccc2s1 | 34* | 0 | 52 | -29 | / | -3
O=C(C[C@@H]1C[C@@H]2c3cc(NC(=O)Cc4ccncc4)ccc3O[C@@H]2[C@H](CO)O1)NCc1ccccn1 | / | / | / | / | -2 | /
SMILES | Wnt act | HSF1 inhib | MITF act | HSF-1 act | esBAF inh | SMARCA2 act
COc1ccc(/C(C)=N/NC(=O)c2ccccc2N)cc1 | 20 | 21 | 29 | 28 | 24 | 7.9*
CC(C)(C)c1ccc(OCC(=O)N2CCCCCC2)c(Br)c1 | -1 | 37 | 7 | 69* | / | 6
COCC(=O)Nc1ccccc1C(=O)Nc1ccc(OC)cc1 | 36* | 2 | 48 | 2 | 26 | 3
CC(C)CC#Cc1ccc2c(c1)O[C@H](CN(C)Cc1cccc(F)c1)[C@@H](C)CN([C@@H](C)CO)S2(=O)=O | / | / | / | / | 0 | /
Cc1cccc2cc(C(c3nnnn3C(C)(C)C)N(Cc3ccco3)CC3CCCO3)c(=O)[nH]c12 (centres undefined) | / | -8 | -5 | 7 | 0 | 4
Cc1cccc(C(=O)N2CCCC(c3nc(-c4ccc(C)o4)no3)C2)c1 (centres undefined) | 12 | 42 | 55 | 61* | 51* | -1

From PubChem BioAssay
